Measurements reported in PubChem BioAssay (NCATS).
Values without a mark were called inactive. Results filed as inconclusive are left out. A call without a number means that no potency is given here. The source made the active and inactive calls. Unless noted, calls come from the whole dose curve; as a rule, active = well fitted curve in the direction sought with a large enough effect; inconclusive = small, poorly fitted or top-dose-only effect, or another doubt; inactive = no such curve, though single readings can be large; an effect the other way counts as inactive or inconclusive.

Experiments:
[1] = molecular target: Glucocorticoid receptor (Homo sapiens) (UniProt P04150); test: GR-GFP Redistribution (AID 450;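 active = compounds whose dose series gives a full or clear partial fitted curve of increased nuclear translocation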; note: potency is the fitted concentration of half-maximal effect); conditions: U2OS GR-GFP nuclear translocation, laser cytometry, 2 h
Sequence of Glucocorticoid receptor (Homo sapiens) (P04150 whole entry, looked up, the tested form may be a part): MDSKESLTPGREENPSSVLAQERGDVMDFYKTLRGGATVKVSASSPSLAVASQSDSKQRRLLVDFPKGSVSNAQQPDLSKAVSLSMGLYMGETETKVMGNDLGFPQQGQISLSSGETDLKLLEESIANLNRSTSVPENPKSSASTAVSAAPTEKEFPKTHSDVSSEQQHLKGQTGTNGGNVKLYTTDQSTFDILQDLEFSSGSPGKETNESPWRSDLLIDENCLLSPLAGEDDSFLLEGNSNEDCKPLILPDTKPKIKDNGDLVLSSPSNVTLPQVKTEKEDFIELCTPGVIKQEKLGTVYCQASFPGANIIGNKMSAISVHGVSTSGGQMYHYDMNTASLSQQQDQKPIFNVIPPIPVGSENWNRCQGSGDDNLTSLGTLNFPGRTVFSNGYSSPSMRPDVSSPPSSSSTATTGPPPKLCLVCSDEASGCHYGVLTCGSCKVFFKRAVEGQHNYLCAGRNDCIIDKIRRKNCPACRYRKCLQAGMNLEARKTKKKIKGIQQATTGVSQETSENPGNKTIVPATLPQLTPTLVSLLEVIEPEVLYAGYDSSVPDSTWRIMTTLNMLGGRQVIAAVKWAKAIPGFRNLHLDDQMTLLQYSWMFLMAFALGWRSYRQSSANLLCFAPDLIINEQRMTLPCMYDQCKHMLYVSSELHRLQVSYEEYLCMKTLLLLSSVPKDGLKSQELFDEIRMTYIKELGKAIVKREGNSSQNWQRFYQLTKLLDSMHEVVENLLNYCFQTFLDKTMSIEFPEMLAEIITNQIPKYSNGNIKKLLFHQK

[2] = molecular target: Glucocorticoid receptor (Homo sapiens) (UniProt P04150); test: GR-EFC Redistribution (AID 451; calls by dose curve; note: potency is the fitted concentration of half-maximal effect); conditions: CHO-K1 GR-EFC translocation, beta-gal luminescence, 2 h
Procedure, shortened: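 CHO-K1 cells stably expressing nuclear-localized β-gal enzyme acceptor and GR fused C-terminally to the enzyme donor fragment; ligand-driven nuclear translocation restores β-gal by complementation. Compounds titrated up to 46 uM final, 2 h at 37 °C; luminescence read.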

[3] = molecular target: Mitogen-activated protein kinase 10 (Mus musculus) (UniProt Q61831); test: JNK3 AlphaScreen Assay (AID 530; active = well fitted curve in either direction with a large enough effect, not every such curve was filed as active;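 note: kinase came from lysate of stimulated human HepG2 cells; signal reports phosphorylation of biotinylated GST-cJun 1-79 at Ser73 with 10 µM ATP; series mostly up to about 57 µM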)
Procedure, shortened: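 JNK3 came from HepG2 lysates pre-activated with IL-1beta and TNF-alpha and phosphorylated biotinylated GST-cJun (1-79) at 10 uM ATP, pH 7.6, room temperature. Compounds were titrated. AlphaScreen signal used anti-phospho-cJun (Ser73) antibody.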

[4] = molecular target: Cytochrome P450 3A4 (Homo sapiens) (UniProt P08684); test: qHTS Assay for Inhibitors and Substrates of Cytochrome P450 3A4 (AID 884); note: nearly all actives have a fitted effect of over 50% in size; note: potency is the fitted concentration of half-maximal effect
Sequence of Cytochrome P450 3A4 (Homo sapiens) (P08684 whole entry, looked up): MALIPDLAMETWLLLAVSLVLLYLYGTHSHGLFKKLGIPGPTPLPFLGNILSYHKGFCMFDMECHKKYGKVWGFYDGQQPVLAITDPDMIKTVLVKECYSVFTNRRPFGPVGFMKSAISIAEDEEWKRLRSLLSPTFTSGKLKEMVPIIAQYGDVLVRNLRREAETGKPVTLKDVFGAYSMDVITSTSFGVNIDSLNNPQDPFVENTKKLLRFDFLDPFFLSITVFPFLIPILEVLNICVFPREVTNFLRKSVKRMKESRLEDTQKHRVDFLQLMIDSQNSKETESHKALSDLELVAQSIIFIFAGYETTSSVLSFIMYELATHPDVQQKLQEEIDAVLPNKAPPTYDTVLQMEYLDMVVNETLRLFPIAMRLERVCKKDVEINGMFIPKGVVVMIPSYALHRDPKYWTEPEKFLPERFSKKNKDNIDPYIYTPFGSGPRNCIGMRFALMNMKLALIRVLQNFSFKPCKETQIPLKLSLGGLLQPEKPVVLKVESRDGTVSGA
Procedure, shortened: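 20 nM human CYP3A4 with 25 uM Luciferin-PPXE (at KM) in 200 mM KPO4, preincubated 10 min with compound; NADPH regeneration started a 60 min RT reaction. Luciferin detected by luminescence, normalized to 57 uM ketoconazole as full inhibition.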

[5] = molecular target: Cytochrome P450 3A4 (Homo sapiens) (UniProt P08684); test: qHTS Assay for Activators of Cytochrome P450 3A4 (AID 885); note: nearly all actives have a fitted effect of over 65% in size
Procedure, shortened: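 Steps: enzyme/substrate mix dispensed; compound added, 10 min RT; NADPH regeneration solution added, 60 min RT; luciferin detection buffer stops reaction; 20 min later luminescence measured.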

[6] = molecular target: DNA dC->dU-editing enzyme APOBEC-3G (Homo sapiens) (UniProt Q9HC16); test: qHTS for inhibitors of Vif-A3G interactions: Validation (AID 588379)
Sequence of DNA dC->dU-editing enzyme APOBEC-3G (Homo sapiens) (Q9HC16 whole entry, looked up): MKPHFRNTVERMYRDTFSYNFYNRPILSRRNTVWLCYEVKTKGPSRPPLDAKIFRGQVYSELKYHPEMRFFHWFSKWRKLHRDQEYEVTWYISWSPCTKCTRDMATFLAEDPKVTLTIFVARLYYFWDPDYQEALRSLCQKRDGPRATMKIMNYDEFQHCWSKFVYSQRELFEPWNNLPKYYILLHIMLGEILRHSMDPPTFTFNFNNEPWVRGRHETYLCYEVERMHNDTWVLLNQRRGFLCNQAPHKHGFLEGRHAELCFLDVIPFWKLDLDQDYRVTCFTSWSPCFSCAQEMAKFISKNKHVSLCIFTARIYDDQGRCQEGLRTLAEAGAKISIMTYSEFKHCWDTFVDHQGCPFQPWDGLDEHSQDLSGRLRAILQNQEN
Procedure, shortened: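 HeLa cells stably expressing Vif and A3G-eYFP, 700 cells/well, incubated overnight at 37 deg C, then exposed to compound overnight at 37 deg C. Inhibition of Vif-mediated degradation read as increased yellow fluorescence (Ex 488/Em 500-530) by laser-scanning cytometry.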

[7] = system: Zika virus NS2B-NS3 protease; test: Primary screen GU AMC qHTS for Zika virus inhibitors (AID 1347154); note: nearly all actives have a fitted effect of over 70% in size; note: potency is the fitted concentration of half-maximal effect
Procedure, shortened: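 Unlinked Zika NS2B hydrophilic domain/NS3 protease domain noncovalent complex (25 nM final) in 10 mM Tris-HCl pH 8.0, 0.01% Tween 20, with AMC peptide substrate. Fluorescence (ex 340, em 450 nm) change over 15 min, room temperature; percent inhibition fitted to 4-parameter Hill equation.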

[8] = Confirmatory screen GU Rhodamine qHTS for Zika virus inhibitors qHTS (AID 1347157); note: nearly all actives have a fitted effect of over 70% in size; note: potency is the fitted concentration of half-maximal effect
Procedure, shortened: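 Enzyme 25 nM in Tris-HCl pH 8.0 + 0.01% Tween 20; compounds up to 114 microM, 15 min RT dark; + Rhod110 substrate 1.5 microM; read t0 and 15 min; delta fluorescence → % inhibition → 4-parameter Hill fit.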

[9] = ZIKV-mCherry secondary qHTS for Zika virus inhibitors (AID 1347158); note: top concentration of the series differs between compounds
Procedure, shortened: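 After overnight seeding at 37 °C, Vero cells receive compound and then ZIKV-mCherry (MOI 1). Following 48-72 h infection, cells are fixed, counterstained with Hoechst, and imaged; percent infected cells is derived from an mCherry intensity cut-off of 450 RFU.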

[10] = Confirmatory screen NINDS Rhodamine qHTS for Zika virus inhibitors (AID 1347161); note: nearly all actives have a fitted effect of over 60% in size; note: potency is the fitted concentration of half-maximal effect
Procedure, shortened: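 Percent inhibition, normalized to uninhibited and enzyme-free controls, is fitted to a 4-parameter Hill equation. Fluorescence change comes from a 15-min cleavage of 1.5 microM bis-peptide Rhodamine110 substrate by 25 nM linked NS2B-NS3 at room temperature.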

[11] = HPAF-II 12hr Apoptosis Induction qHTS against the NCATS CANVASS Library (AID 1347358)
Procedure, shortened: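 Apoptosis in HPAF-II pancreatic cancer cells is scored as caspase 3/7 luminescence following a 12-hour exposure to an 11-point compound series.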

[12] = HEK293 12hr Apoptosis Induction qHTS against the NCATS CANVASS Library (AID 1347361)
Procedure, shortened: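 HEK293 cells (500/well) were exposed to an 11-point qHTS concentration series for 12 hours at 37 degrees C. Caspase-3/7 activity was then read by DEVD-substrate luciferase luminescence after 15 min at room temperature.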

[13] = molecular target: Luciferin 4-monooxygenase (Photinus pyralis) (UniProt P08659); test: Firefly luciferase counterscreen qHTS: Assay Interference Panel against the NCATS CANVASS Library (AID 1347363); note: series mostly up to about 57 µM
Sequence of Luciferin 4-monooxygenase (Photinus pyralis) (P08659 whole entry, looked up): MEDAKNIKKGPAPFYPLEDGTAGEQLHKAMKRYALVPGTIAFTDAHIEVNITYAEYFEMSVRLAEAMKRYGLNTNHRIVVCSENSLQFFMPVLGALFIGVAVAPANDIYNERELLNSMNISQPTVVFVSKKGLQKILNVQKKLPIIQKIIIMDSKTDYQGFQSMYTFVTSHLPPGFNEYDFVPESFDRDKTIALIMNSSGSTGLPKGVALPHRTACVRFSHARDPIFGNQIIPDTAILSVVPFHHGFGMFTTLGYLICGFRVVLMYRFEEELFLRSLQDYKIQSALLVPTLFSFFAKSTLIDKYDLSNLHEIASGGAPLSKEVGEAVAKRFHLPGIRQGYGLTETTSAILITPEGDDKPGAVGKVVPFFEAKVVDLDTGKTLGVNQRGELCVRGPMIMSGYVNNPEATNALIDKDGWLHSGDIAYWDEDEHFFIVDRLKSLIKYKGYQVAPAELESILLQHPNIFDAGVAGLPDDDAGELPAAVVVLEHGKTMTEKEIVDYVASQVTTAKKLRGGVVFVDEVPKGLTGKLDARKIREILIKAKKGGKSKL
Procedure, shortened: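 Purified P. pyralis luciferase was added to compounds (11-point series) preincubated 15 min at room temperature with substrate containing 0.013 mM D-luciferin and 0.013 mM ATP; luminescence was read after 5 min.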

[14] = qHTS for Hypoxia signaling pathway (HIF-1) antagonists against the NCATS CANVASS Library (AID 1347374); note: nearly all actives have a fitted effect of over 60% in size; note: potency is the fitted concentration of half-maximal effect
Procedure, shortened: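 HRE-bla ME-180 cells (2,000/well, 0.5% dialyzed FBS) were pre-incubated 5 h, then given an 11-point compound series plus CoCl2 (60 uM solution as added) for 17 h at 37C. CCF4 β-lactamase read (ex 405, em 460/530 nm) after 2 h at RT.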

[15] = qHTS for activators of Nrf2/ARE signaling pathway screened against the NCATS CANVASS Library (AID 1347391); note: nearly all actives have a fitted effect of over 60% in size
Procedure, shortened: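 Cells carrying an ARE-driven beta-lactamase reporter (HepG2 background) are dosed for 16 h, then stained with CCF4. Cell viability in the same wells is measured by CellTiter-Glo luminescence.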

[16] = HPAF-II 18hr Apoptosis Induction qHTS against the NCATS CANVASS Library (AID 1347360)
Procedure, shortened: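 HPAF-II cells at 500/well were exposed for 18 h at 37 C to an 11-point compound series. Caspase-3/7 activity was read by Caspase-Glo luminescence after 15 min at RT.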

[17] = G06 Cancer Cell Toxicity qHTS against the NCATS CANVASS Library (AID 1347368); note: nearly all actives have a fitted effect of over 60% in size; note: potency is the fitted concentration of half-maximal effect
Procedure, shortened: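 Cytotoxicity toward canine glioma G06 cells is scored from cellular ATP via luminescence after 72 hr compound exposure at 500 cells/well.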

[18] = qHTS for inhibitors of Wild type Zika virus screened against the NCATS CANVASS Library (AID 1347396); note: potency is the fitted concentration of half-maximal effect
Procedure, shortened: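 Protection against wild-type Zika cytopathic effect is measured in African green monkey Vero 766 cells exposed to an 11-point compound series. Surviving cells are quantified by CellTiter Glo luminescence after 72 h.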

[19] = qHTS for Antimalaria activity screened against the NCATS CANVASS Library (AID 1347380); note: potency is the fitted concentration of half-maximal effect; nearly all actives have a fitted effect of over 40% in size
Procedure, shortened: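 Growth inhibition of asexual erythrocytic P. falciparum Dd2 was quantified by SYBR Green DNA staining. Cultures grew 72 h with compound (11-point series) in hypoxic gas at 37C; lysis and staining lasted 18 h.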

**Q.** What does the source list for `CCCCCCCCC(=O)NCc1cc(OC)c(O)cc1I`?
**A.** Potency [1]: > 46 µM; Potency [2]: > 46 µM; Potency [3]: inactive; Potency [4]: 3.16 µM (active); Potency [5]: inactive; Potency [6]: inactive; Potency [7]: inactive

**Q.** With `COc1cc2c(cc1OC)-c1cc3nc4ccccc4nc3n1C(C)(C)C2` as the molecule, how does the Potency [1] read?
**A.** > 46 µM

**Q.** What about the Potency [2] of the same molecule?
**A.** > 46 µM

**Q.** What about the Potency [6] of the same molecule?
**A.** inactive

**Q.** What about the Potency [7] of the same molecule?
**A.** inactive

**Q.** Which results are given for `O=C(/C=C\c1ccc(O)c(O)c1)O[C@@H](Cc1ccc(O)c(O)c1)C(=O)O`?
**A.** Potency [1]: > 46 µM; Potency [2]: > 46 µM; Potency [6]: inactive; Potency [7]: 4.74 µM (active)

**Q.** Which results are given for `CC(C)c1ccc(NC(=O)c2ccc3c(O)c(S(=O)(=O)c4ccccc4)c(=O)[nH]c3c2)cc1`?
**A.** Potency [8]: 17.8 µM (active); Potency [9]: inactive; Potency [10]: 3.98 µM (active)

**Q.** For `Cc1c[nH]c(=O)n(CCCN2CCN(c3ccccc3OCC(F)(F)F)CC2)c1=O`, which Potency [1] is on record?
**A.** > 46 µM

**Q.** What about the Potency [3] of the same molecule?
**A.** inactive

**Q.** And the Potency [6]?
**A.** inactive

**Q.** What about the Potency [7] of the same molecule?
**A.** inactive

**Q.** With `CC(C)(C)c1ccc(C(=O)Nc2ccc(C(=O)OCc3cc(=O)n4ccsc4n3)cc2)cc1` as the molecule, how does the Potency [8] read?
**A.** inactive

**Q.** For `CCOC(=O)c1ccc(CN(Cc2ccc(F)cc2)S(=O)(=O)c2cc(C(=O)Nc3cccc(C(F)(F)F)c3)ccc2F)cc1`, which Potency [8] is on record?
**A.** inactive

**Q.** What about the Potency [10] of the same molecule?
**A.** inactive

**Q.** For `O=C(OC1Cc2c(O)cc(O)cc2OC1c1cc(O)c(=O)c2c(O)c(O)cc(C3Oc4cc(O)cc(O)c4CC3OC(=O)c3cc(O)c(O)c(O)c3)c2c1)c1cc(O)c(O)c(O)c1` (stereo not given), which Potency [8] is on record?
**A.** 5.01 µM (active)

**Q.** What about the Potency [9] of the same molecule?
**A.** inactive

**Q.** And the Potency [10]?
**A.** 11.2 µM (active)

**Q.** For `N[C@H](C(=O)O)[C@@H]1[C@@H](C(=O)O)C1(F)F`, which Potency [2] is on record?
**A.** > 46 µM

**Q.** What about the Potency [3] of the same molecule?
**A.** inactive

**Q.** And the Potency [6]?
**A.** inactive

**Q.** And the Potency [7]?
**A.** inactive

**Q.** Which Potency [1] does the source give for `O=C(Nc1cc(C(=O)Nc2ccc(S(=O)(=O)O)cc2S(=O)(=O)O)cc(C(=O)Nc2ccc(S(=O)(=O)O)cc2S(=O)(=O)O)c1)Nc1cc(C(=O)Nc2ccc(S(=O)(=O)O)cc2S(=O)(=O)O)cc(C(=O)Nc2ccc(S(=O)(=O)O)cc2S(=O)(=O)O)c1` here?
**A.** > 46 µM

**Q.** What about the Potency [2] of the same molecule?
**A.** > 46 µM

**Q.** And the Potency [5]?
**A.** inactive

**Q.** And the Potency [6]?
**A.** inactive

**Q.** With `O=C(Nc1ccc(C(=O)Nc2ccc(C(=O)Nc3ccc(S(=O)(=O)O)c4cc(S(=O)(=O)O)cc(S(=O)(=O)O)c34)cc2)cc1)Nc1ccc(C(=O)Nc2ccc(C(=O)Nc3ccc(S(=O)(=O)O)c4cc(S(=O)(=O)O)cc(S(=O)(=O)O)c34)cc2)cc1` as the molecule, how does the Potency [1] read?
**A.** > 46 µM

**Q.** What about the Potency [2] of the same molecule?
**A.** > 46 µM

**Q.** What about the Potency [6] of the same molecule?
**A.** inactive

**Q.** For `O=C(O)c1nc2cc(Cl)c(Cl)cc2[nH]c1=O`, which Potency [4] is on record?
**A.** inactive

**Q.** For `O=C(OC1Cc2c(O)cc(O)cc2OC1c1cc(O)c(O)c(O)c1-c1c(C2Oc3cc(O)cc(O)c3CC2OC(=O)c2cc(O)c(O)c(O)c2)cc(O)c(O)c1O)c1cc(O)c(O)c(O)c1` (stereo not given), which Potency [4] is on record?
**A.** inactive

**Q.** With `O=C1c2c(O)cc(O)cc2O[C@@H](c2ccc(O)cc2)[C@@H]1c1c(O)cc(O)c2c(=O)cc(-c3ccc(O)c(O)c3)oc12` as the molecule, how does the Potency [11] read?
**A.** inactive

**Q.** What about the Potency [12] of the same molecule?
**A.** inactive

**Q.** And the Potency [13]?
**A.** inactive

**Q.** And the Potency [14]?
**A.** inactive

**Q.** And the Potency [15]?
**A.** inactive

**Q.** Which Potency [11] does the source give for `C=C1/C=C\C(CCC)=C\c2csc(n2)C(C)NC(=O)C[C@@]2(CC(=O)O)CCC(=C)[C@H](C1)S2` (stereo not given in full) here?
**A.** inactive

**Q.** What about the Potency [16] of the same molecule?
**A.** inactive

**Q.** What about the Potency [12] of the same molecule?
**A.** inactive

**Q.** And the Potency [17]?
**A.** inactive

**Q.** What about the Potency [14] of the same molecule?
**A.** inactive

**Q.** And the Potency [18]?
**A.** inactive

**Q.** With `CO[C@@H]1C[C@@H](C[C@H]2CC[C@H](C)[C@H]([C@@H](C)C(=O)O)O2)O[C@]2(O[C@](C)([C@H]3CC[C@@](C)([C@@H]4O[C@@H]([C@H]5O[C@](C)(O)[C@H](C)C[C@@H]5C)C[C@@H]4C)O3)C[C@H]2C)[C@@H]1C` as the molecule, how does the Potency [16] read?
**A.** inactive

**Q.** And the Potency [12]?
**A.** inactive

**Q.** What about the Potency [13] of the same molecule?
**A.** inactive

**Q.** What about the Potency [17] of the same molecule?
**A.** 0.132 µM (active)

**Q.** What about the Potency [14] of the same molecule?
**A.** 2.11 µM (active)

**Q.** What about the Potency [19] of the same molecule?
**A.** 0.0042 µM (active)

**Q.** What about the Potency [15] of the same molecule?
**A.** inactive

**Q.** And the Potency [18]?
**A.** 1.04 µM (active)
